Measured values published in PubChem BioAssay (EPA / NIEHS).
Records with an inconclusive call do not appear. The source made the active and inactive calls. The calls were made as follows, unless noted: active = hit-call score of the fitted dose curve at least 0.9, where 1 is the maximum; inactive = score below 0.9.

Key:
[1] = CCTE_Shafer_MEA_dev_firing_rate_mean: CCTE's Neural Network Formation Assay for Mean Firing Rate, Shafer Lab (AID 2284031)
Method in brief: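 Steps: seed rat cortical cells (1.5 x 10^5/well) with laminin on PEI-coated MEA; dose day 0; record DIV 5/7/9/12, full media and compound exchange after DIV 5 and 9 recordings; compute well-mean firing rate AUC.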

[2] = CCTE_Shafer_MEA_dev_per_burst_spike_percent: CCTE's Neural Network Formation Assay for Percent of Spikes in a Burst, Shafer Lab (AID 2284032);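 also: fitted as a decrease in burst spike percentage below DMSO baseline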
Method in brief: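 Value is trapezoidal AUC over recordings on days 5, 7, 9 and 12 of the well-mean fraction of spikes falling in single-electrode bursts; rat cortical cultures exposed continuously from plating, treatment renewed DIV 5 and 9, fitted downward against DMSO.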

[3] = CCTE_Shafer_MEA_dev_active_electrodes_number: CCTE's Neural Network Formation Assay for Number of Active Electrodes, Shafer Lab (AID 2284040; active = hit-call score of the fitted dose curve at least 0.9, where 1 is the maximum;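 also: potency for loss of active electrodes versus DMSO so lower counts are hits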)
Method in brief: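 Counts electrodes per well firing at least 5 spikes/min, recorded on days 5, 7, 9 and 12 in rat cortical cultures dosed continuously from plating (treatment refreshed DIV 5, 9). Value is the area under the curve over recordings, fitted downward relative to DMSO.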

[4] = CCTE_Shafer_MEA_dev_burst_rate: CCTE's Neural Network Formation Assay for Burst Rate, Shafer Lab (AID 2284042)
Method in brief: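 Rat primary cortical cultures on PEI/laminin MEA; compound from plating, re-dosed at DIV 5, 9 media change. Single-electrode bursts/recording length, well mean of active electrodes; AUC over DIV 5–12 recordings; loss-of-signal vs DMSO.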

[5] = CCTE_Shafer_MEA_dev_bursting_electrodes_number: CCTE's Neural Network Formation Assay for Number of Bursting Electrodes, Shafer Lab (AID 2284043; active = hit-call score of the fitted dose curve at least 0.9, where 1 is the maximum;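 also: potency is for loss of bursting electrodes relative to DMSO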)
Method in brief: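 Counted: electrodes with burst rate ≥1 per 2 min in each well. Cells: primary rat cortex, 1.5 x 10^5/well, on 16-electrode MEA wells. Exposure: DIV 0–12, compound renewed DIV 5 and 9. Recording days 5, 7, 9, 12; AUC vs DMSO baseline.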

[6] = CCTE_Shafer_MEA_dev_per_burst_interspike_interval: CCTE's Neural Network Formation Assay for Burst Interspike Interval, Shafer Lab (AID 2284044);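 also: potency for a decrease of within-burst interspike interval below DMSO level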
Method in brief: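 Readout is the average time between spikes inside single-electrode bursts, taken as a well mean across bursting electrodes. Cortical neurons from rat developed networks on MEA plates under continuous 12-day exposure; recordings on days 5, 7, 9 and 12 were integrated by trapezoidal AUC.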

[7] = CCTE_Shafer_MEA_dev_burst_duration_mean: CCTE's Neural Network Formation Assay for Mean Burst Duration, Shafer Lab (AID 2284045)
Method in brief: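 Network-formation assay in primary rat cortical neurons; treatment spans twelve days of development. Mean burst duration per well is integrated by trapezoidal AUC and fitted in the loss-of-signal direction against DMSO baseline.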

[8] = CCTE_Shafer_MEA_dev_interburst_interval_mean: CCTE's Neural Network Formation Assay for Mean Interburst Interval, Shafer Lab (AID 2284046);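 also: well-mean interburst interval of bursting electrodes as AUC over four recording days; curve fitted for decrease in interburst interval relative to DMSO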
Method in brief: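 Rat cortical neurons, 1.5 x 10^5 cells/well, 48-well MEA; compound from day 0 through DIV 12, media and treatment renewed DIV 5/9. Recordings DIV 5, 7, 9, 12; well-mean interburst interval → trapezoidal AUC, loss direction vs DMSO.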

[9] = CCTE_Shafer_MEA_dev_inter_network_spike_interval_mean: CCTE's Neural Network Formation Assay for Mean Inter-network Spike Interval, Shafer Lab (AID 2284047)
Method in brief: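 Primary rat cortical neurons on PEI-coated 48-well MEAs (16 electrodes/well) were exposed from plating day 0 to DIV 12, with dosing renewed at DIV 5 and 9. Recordings at DIV 5, 7, 9, 12 were collapsed by trapezoidal AUC, loss-of-signal fit vs DMSO.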

[10] = CCTE_Shafer_MEA_dev_network_spike_number: CCTE's Neural Network Formation Assay for Number of Network Spikes, Shafer Lab (AID 2284048)
Method in brief: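 Extracellular recordings from 16-electrode wells track network formation in rat cortical cultures under continuous treatment from plating. The endpoint is network spike number, expressed as AUC across DIV 5–12 relative to DMSO vehicle.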

[11] = CCTE_Shafer_MEA_dev_network_spike_peak: CCTE's Neural Network Formation Assay for Mean Number of Electrodes in Network Spike, Shafer Lab (AID 2284049);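 also: fitted for loss of signal meaning fewer electrodes in network spikes than DMSO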
Method in brief: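 Continuous 12-day exposure of rat cortical cultures, starting at plating, on MEA plates. Endpoint: electrodes participating in network-spike peaks, AUC across DIV 5–12, DMSO as negative control.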

[12] = CCTE_Shafer_MEA_dev_spike_duration_mean: CCTE's Neural Network Formation Assay for Mean Spike Duration, Shafer Lab (AID 2284051);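 also: mean network spike duration pooled as area under curve over DIV 5 to 12 recordings; potency for a decrease in mean network spike duration versus DMSO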
Method in brief: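 Rat cortical primary cultures, 48-well MEA (16 electrodes/well); compound from plating, renewed DIV 5, 9. Network spike duration (AxIS adaptive detector) recorded DIV 5/7/9/12, combined as trapezoidal AUC; loss direction vs DMSO.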

[13] = CCTE_Shafer_MEA_dev_network_spike_duration_std: CCTE's Neural Network Formation Assay for Standard Deviation of Network Spike Duration, Shafer Lab (AID 2284052);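 also: area under curve of spike duration SD across recording days 5 to 12; hits are decreases in network spike duration SD versus DMSO vehicle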
Method in brief: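 Rat cortical cultures, 1.5 x 10^5 cells/well, exposed continuously from plating to DIV 12 with media/compound renewal at DIV 5, 9. Spontaneous activity recorded DIV 5/7/9/12, AxIS adaptive spike detector; AUC across days; negative direction vs DMSO.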

[14] = CCTE_Shafer_MEA_dev_per_network_spike_spike_number_mean: CCTE's Neural Network Formation Assay for Mean Number of Spikes in a Network Spike, Shafer Lab (AID 2284053)
Method in brief: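 Rat cortical primary cultures on 48-well MEA; compound from day 0, re-dosed with full media change DIV 5, 9. Recorded DIV 5, 7, 9, 12; spikes in 0.05 s window at network-spike peak ÷ total network spikes; AUC; loss vs DMSO.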

[15] = CCTE_Shafer_MEA_dev_per_network_spike_spike_percent: CCTE's Neural Network Formation Assay for Percent of Spikes in a Network Spike, Shafer Lab (AID 2284054)
Method in brief: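 Developing networks of rat cortical neurons are dosed at day 0 and recorded extracellularly four times up to day 12. The endpoint is the area under the curve of percent spikes in network spikes, fitted in the negative direction relative to DMSO.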

[16] = CCTE_Shafer_MEA_dev_LDH: CCTE's Lactate Dehydrogenase Assay for Cytotoxicity in the Neural Network Formation Assay, Shafer Lab (AID 2284068; active = hit-call score of the fitted dose curve at least 0.9, where 1 is the maximum;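 also: exposure for twelve days from plating with re-dosing on DIV 5 and 9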)
Method in brief: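 Rat cortical primary neurons, MEA culture; dosing day 0–12, full medium plus compound exchange DIV 5, 9. Read-out: LDH enzyme activity, spectrophotometric. DMSO = negative control/baseline; signal loss → cytotoxicity.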

[17] = CCTE_Shafer_MEA_dev_AB: CCTE's Alamar Blue Assay for Cytotoxicity in the Neural Network Formation Assay, Shafer Lab (AID 2284083; active = hit-call score of the fitted dose curve at least 0.9, where 1 is the maximum;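 also: resazurin reduction fluorescence as viability of cultured neurons; twelve days of exposure from plating with re-dosing on DIV 5 and 9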)
Method in brief: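 Rat cortical primary cultures, 1.5 x 10^5 cells/well on MEA; continuous compound exposure over 12 days of network development, re-dosed with full medium change DIV 5 and 9. Alamar Blue fluorescence; loss of signal = cytotoxicity vs DMSO baseline.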

[18] = CCTE_Shafer_MEA_dev_correlation_coefficient_mean: CCTE's Neural Network Formation Assay for Mean Correlation Coefficient, Shafer Lab (AID 2284093)
Method in brief: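 Rat cortical cultures, 1.5 x 10^5 cells/well, dosed from day 0 for 12 days. Spontaneous spikes recorded DIV 5/7/9/12; electrode-pair correlation coefficients averaged, AUC taken. Fit in loss direction vs DMSO.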

[19] = UKN2_HCS_IMR90_neural_migration: University of Konstanz (UKN) Leist Lab Neural Crest Cell Migration Assay in human induced IMR90 Pluripotent Stem Cells (UKN2) (AID 2284204); conditions: actives raise or lower the signal
Method in brief: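 Using a 96-well stopper format with PLO/laminin/fibronectin coating, neural crest cells from iPSC migrate in cytokine-supplemented N2-S medium; after 24 h, chemicals are applied for a further 24 h, then cells are imaged after dye staining.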

[20] = IUF_NPC1b_proliferation_BrdU_72hr: Leibniz Research Institute for Environmental Medicine (IUF) 72-hour Neural Progenitor Cell Bromodeoxyuridine (BrdU) Proliferation Assay (NPC1b) (AID 2284207)
Method in brief: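 Neural progenitor spheres of human fetal origin are treated for three days; BrdU added for the last 16 h is quantified by luminescence ELISA, with DMSO as baseline and EGF/FGF omission as positive control.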

[21] = IUF_NPC1a_proliferation_area_72hr: Leibniz Research Institute for Environmental Medicine (IUF) 72-hour Neural Progenitor Cell Proliferation Area Assay (NPC1a) (AID 2284208)
Method in brief: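 hNPC spheres (human fetal cortex, GW 16-19), one per poly-Hema U-bottom well; EGF+FGF medium; dosed day 0, no re-dosing; 72 h, 37C, 5% CO2; phase-contrast sphere area; DMSO = baseline; minus-GF = positive ctrl.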

[22] = IUF_NPC1_viability_72hr: Viability Assessment at 72 hours in the Leibniz Research Institute for Environmental Medicine (IUF) Neural Progenitor Cell Proliferation Assay (NPC1) (AID 2284209)
Method in brief: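 Spheres of primary human neural progenitors were plated singly in proliferation medium and treated for 72 h. Mitochondrial reduction of resazurin was then measured by fluorescence and analysed against DMSO controls.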

[23] = CCTE_Mundy_HCI_Cortical_Synap_Neur_Matur_NeuriteSpotCountPerNeuriteLength: CCTE's Synaptogenesis and Neurite Maturation Assay in rat cortical cells for Neurite Spot Count per Neurite Length, Mundy Lab (AID 2284210)
Method in brief: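 Neurite-associated synapse density (synaptophysin puncta per unit neurite length) is measured by fluorescence high-content imaging in rat cortical cultures treated from DIV 7 and fixed at DIV 12, with DMSO as negative control.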

[24] = CCTE_Mundy_HCI_Cortical_Synap_Neur_Matur_BPCount: CCTE's Synaptogenesis and Neurite Maturation Assay in rat cortical cells for Branch Point Count, Mundy Lab (AID 2284211)
Method in brief: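 HCI read-out of branch points from MAP2/synaptophysin/Hoechst immunofluorescence; rat cortical cultures, AraC DIV 5, dosing DIV 7, fixed DIV 12; fit in positive direction vs DMSO baseline.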

[25] = CCTE_Mundy_HCI_Cortical_NOG_NeuriteCount: CCTE's Neurite Outgrowth Assay in rat cortical cells for Neurite Count, Mundy Lab (AID 2284212);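 also: cells fixed about two days after chemical exposure began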
Method in brief: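 Rat cortical primary cells; compound added 2 h post-plating, 1/10 dilution of working solution. Anti-betaIII-tubulin/AF488 ICC; ArrayScan neurite count vs DMSO.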

Measured: AC50

CC(C)O
active: [2] 10.2 µM | [3] 7.59 µM | [5] 11.8 µM | [6] 10.2 µM | [11] 8.39 µM | [12] 14.3 µM | [14] 5.31 µM | [20] 91.7 µM
inactive: [1] | [4] | [7] | [8] | [9] | [10] | [13] | [15] | [16] | [17] | [18] | [19] | [21] | [22] | [23] | [24] | [25]
